Measurements published in PubChem BioAssay (NCI).
Values joined by “and” are separate entries in the source; they are usually repeats but may differ in a detail not shown here. Equal values may be shown once. The panel holds about 83,000 compounds, 20% with a hit somewhere; the sample as a whole holds those more often.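 Percent growth is the endpoint: 0 to 100 indicates growth inhibition (40 means 60% inhibition), 0 means no net growth, and negative values indicate cell death.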 Active and inactive are the calls of the source. How the source made its calls: active means growth percent below 10; inactive means the rest.

Key:
Assay in all cases: NCI-60 one-dose screen, 48 h (100 = growth as untreated, 0 = no growth, -100 = all killed)
Conditions in all cases: 10 µM unless noted
HCT-15 colon = system: HCT-15 colon
HT29 colon = system: HT29 colon
SNB-75 CNS = system: SNB-75 CNS
SNB-19 CNS = system: SNB-19 CNS
U251 CNS = system: U251 CNS
PC-3 prostate = system: PC-3 prostate
SK-MEL-5 melanoma = system: SK-MEL-5 melanoma
UACC-62 melanoma = system: UACC-62 melanoma
LOX IMVI melanoma = system: LOX IMVI melanoma
SK-MEL-28 melanoma = system: SK-MEL-28 melanoma

Compound | growth (HCT-15 colon) | growth (HT29 colon) | growth (SNB-75 CNS) | growth (SNB-19 CNS) | growth (U251 CNS) | growth (PC-3 prostate) | growth (SK-MEL-5 melanoma) | growth (UACC-62 melanoma) | growth (LOX IMVI melanoma) | growth (SK-MEL-28 melanoma)
NC(=O)Cc1nc(O)cc(=O)[nH]1 | 96.9% (inactive) | 93.2% (inactive) | 88.1% (inactive) | 96.9% (inactive) | 89.4% (inactive) | 76.2% (inactive) | 104% (inactive) | 98% (inactive) | 105% (inactive) | 113% (inactive)
CCCCCCCCCCCCCCCCC(=O)O | 102% (inactive) | 97.7% (inactive) | 101% (inactive) | 105% (inactive) | 98% (inactive) | 104% (inactive) | 100% (inactive) | 101% (inactive) | 98.4% (inactive) | 117% (inactive)
CCCC(=O)Oc1ccc(CC)cc1 | 99.5% (inactive) | 108% (inactive) | 88.8% (inactive) | 109% (inactive) | 98.4% (inactive) | 101% (inactive) | 106% (inactive) | 105% (inactive) | 97.8% (inactive) | 117% (inactive)
CC(=O)Nc1ccc(OC(C)=O)cc1 | 13.5% (inactive) and 102% (inactive) | -0.769% (active) and 105% (inactive) | 37.6% (inactive) and 94.3% (inactive) | 35.2% (inactive) and 111% (inactive) | 11.7% (inactive) and 102% (inactive) | 11.5% (inactive) and 92.8% (inactive) | 92.8% (inactive) | 18.5% (inactive) and 108% (inactive) | -24% (active) and 100% (inactive) | 82.6% (inactive) and 110% (inactive)
Clc1ccc(/C=C/c2ccc3ccccc3n2)cc1 | 26.6% (inactive) and 96.4% (inactive) and 81.7% (inactive) | 2.32% (active) and 79.3% (inactive) and 71.1% (inactive) | -21.1% (active) and 98.7% (inactive) and 88.1% (inactive) | 42.2% (inactive) and 96.2% (inactive) and 98.8% (inactive) | 16.3% (inactive) and 95.6% (inactive) and 87.1% (inactive) | 31.3% (inactive) and 271% (inactive) and 92% (inactive) | 24.4% (inactive) and 88.9% (inactive) and 81.9% (inactive) | 43.1% (inactive) and 78.5% (inactive) and 75.8% (inactive) | 18.3% (inactive) and 83% (inactive) and 82.5% (inactive) | 57.5% (inactive) and 166% (inactive) and 101% (inactive)
CCOC(=O)C1=C(C)NC(C)=C(C(=O)OCC)C1 | 108% (inactive) and 90.8% (inactive) | 101% (inactive) and 102% (inactive) | 83.1% (inactive) and 76.6% (inactive) | 99.5% (inactive) | 104% (inactive) and 91.2% (inactive) | 82.4% (inactive) and 104% (inactive) | 101% (inactive) and 103% (inactive) | 94.4% (inactive) and 102% (inactive) | 98.4% (inactive) and 102% (inactive) | 105% (inactive) and 101% (inactive)
Nc1ccc(O)c(C(=O)O)c1 | 97.3% (inactive) and 107% (inactive) and 99.2% (inactive) | 111% (inactive) and 113% (inactive) and 115% (inactive) | 74.4% (inactive) and 97.2% (inactive) and 94.7% (inactive) | 91.9% (inactive) and 104% (inactive) and 117% (inactive) | 74.5% (inactive) and 101% (inactive) | 89.6% (inactive) and 105% (inactive) | 93.4% (inactive) and 94.1% (inactive) and 108% (inactive) | 91.3% (inactive) and 102% (inactive) and 84.2% (inactive) | 84% (inactive) and 99.5% (inactive) | 94.7% (inactive) and 116% (inactive) and 115% (inactive)
CC1(C)OC(=O)C(=Cc2ccc(C#N)cc2)C(=O)O1 | 109% (inactive) and 104% (inactive) | 97.7% (inactive) and 100% (inactive) | 97% (inactive) and 96.4% (inactive) | 98.9% (inactive) and 101% (inactive) | 89.7% (inactive) | 84.3% (inactive) and 99.2% (inactive) | 95.6% (inactive) | 101% (inactive) and 117% (inactive) | 103% (inactive) | 114% (inactive) and 101% (inactive)
CC(=O)Oc1cc(C(C)C)c(OCCN(C)C)cc1C | 105% (inactive) and 104% (inactive) | 110% (inactive) and 115% (inactive) | 102% (inactive) and 89.9% (inactive) | 105% (inactive) and 98.2% (inactive) | -90.7% (active) and 97.7% (inactive) | 92% (inactive) and 103% (inactive) | 106% (inactive) and 103% (inactive) | 99.7% (inactive) and 94% (inactive) | 94% (inactive) and 102% (inactive) | 119% (inactive) and 88.5% (inactive)
CCOc1ccc(/C=C\C(=O)O)cc1 | 105% (inactive) | 105% (inactive) | 104% (inactive) | 106% (inactive) | 103% (inactive) | 102% (inactive) | 108% (inactive) | 109% (inactive) | 105% (inactive) | 107% (inactive)
CC(CN(C)C)CN1c2ccccc2Sc2ccccc21 (stereo not given) | 84.8% (inactive) and 89.2% (inactive) and 84.7% (inactive) | 56.1% (inactive) and 71.1% (inactive) and 67.4% (inactive) | 64.2% (inactive) and 60.6% (inactive) and 43.4% (inactive) | 94.6% (inactive) and 80.4% (inactive) and 91.2% (inactive) | 73.4% (inactive) and 87.5% (inactive) and 76.9% (inactive) | 63.7% (inactive) and -49.1% (active) and 52.7% (inactive) | 87.1% (inactive) and 74% (inactive) and 89.3% (inactive) | 92.8% (inactive) and 65.9% (inactive) | 80.6% (inactive) and 83.5% (inactive) and 73.2% (inactive) | 87.6% (inactive) and 113% (inactive) and 68.2% (inactive)
OCc1ccccc1F | 15% (inactive) | 31.3% (inactive) | 126% (inactive) | 103% (inactive) | 80.5% (inactive) | 71.9% (inactive) | 95.7% (inactive) | 84% (inactive) | 75.8% (inactive) | 103% (inactive)
Cc1nc(Nc2ccc(Cl)cc2)c2cnn(-c3ccccc3)c2n1 | 94.8% (inactive) | 97.2% (inactive) | 86.6% (inactive) | 102% (inactive) | 98.8% (inactive) | 99.6% (inactive) | 94.4% (inactive) | 100% (inactive) | 97.9% (inactive) | 102% (inactive)
O=C(/C=C/C=C/c1ccc2c(c1)OCO2)N1CCCCC1 | 101% (inactive) and 95.3% (inactive) | 99.5% (inactive) and 87.6% (inactive) | 112% (inactive) and 99.4% (inactive) | 97.2% (inactive) and 99.6% (inactive) | 95.1% (inactive) and 102% (inactive) | 97.7% (inactive) and 90% (inactive) | 97.7% (inactive) and 97.9% (inactive) | 92% (inactive) and 90% (inactive) | 97.7% (inactive) and 101% (inactive) | 129% (inactive) and 94.1% (inactive)
COc1ccc(/C=N/NC(N)=S)cc1 | 106% (inactive) | 102% (inactive) | 87.7% (inactive) | 100% (inactive) | 96.7% (inactive) | 86.9% (inactive) | 104% (inactive) | 101% (inactive) | 95.8% (inactive) | 112% (inactive)
CN(C)c1ccc(C(=N)c2ccc(N(C)C)cc2)cc1 | 23.5% (inactive) and 20.9% (inactive) | 2.09% (active) and 4.13% (active) | -30.8% (active) and 8.36% (active) | 41.1% (inactive) and 38.3% (inactive) | 16.6% (inactive) and 17.1% (inactive) | 66% (inactive) and 47.3% (inactive) | 7.19% (active) and 22.7% (inactive) | 31.4% (inactive) and 31.8% (inactive) | 28.9% (inactive) and 33.9% (inactive) | 44% (inactive) and 36% (inactive)
O=C(O)c1c2c(nc3ccccc13)Cc1ccccc1-2 | 103% (inactive) | 109% (inactive) and 101% (inactive) | 99.6% (inactive) and 101% (inactive) | 108% (inactive) and 101% (inactive) | 101% (inactive) and 103% (inactive) | 99.2% (inactive) and 86% (inactive) | 110% (inactive) and 102% (inactive) | 105% (inactive) and 92.9% (inactive) | 99.9% (inactive) and 90.1% (inactive) | 109% (inactive) and 98.4% (inactive)
CCOC(=O)c1ccc(N2C(=O)C(Cl)(c3ccccc3)C2c2ccco2)cc1 (stereo not given) | 67% (inactive) | 78.9% (inactive) | 82.3% (inactive) | 76.4% (inactive) | 79.1% (inactive) | 85.9% (inactive) | 70.4% (inactive) | 72.1% (inactive) | 77% (inactive) | 88.3% (inactive)
CCN(CC)CCNC(=O)c1ccc(NCN2C(=O)NC(c3ccccc3)(c3ccccc3)C2=O)cc1 | 113% (inactive) and 105% (inactive) | 108% (inactive) and 112% (inactive) | 103% (inactive) and 97.1% (inactive) | 109% (inactive) and 105% (inactive) | 95.2% (inactive) and 102% (inactive) | 97.6% (inactive) and 93% (inactive) | 101% (inactive) and 109% (inactive) | 104% (inactive) and 97% (inactive) | 95.1% (inactive) and 97.6% (inactive) | 117% (inactive)
O=C1C(=O)c2ccccc2C(O)=C1CC=C(Cl)Cl | 25.8% (inactive) and 30.7% (inactive) | 31.4% (inactive) and 34.8% (inactive) | 54.3% (inactive) and 57.4% (inactive) | 52.9% (inactive) and 61.9% (inactive) | 42.5% (inactive) and 42.8% (inactive) | 35.3% (inactive) and 40.9% (inactive) | 48.4% (inactive) and 48.1% (inactive) | 55.7% (inactive) and 60% (inactive) | 16.7% (inactive) and 27.4% (inactive) | 70.1% (inactive)
